PubChem BioAssay (NCATS)
Results filed as inconclusive are left out. The source made the active and inactive calls. Calls come from the whole dose curve; as a rule, active = well fitted curve in the direction sought with a large enough effect; inconclusive = small, poorly fitted or top-dose-only effect, or another doubt; inactive = no such curve, though single readings can be large or run the other way.

These molecules were tested against Thioredoxin reductase 1, cytoplasmic (Rattus norvegicus) (UniProt O89049) (assay: qHTS Assay for Substrates of Mammalian Selenoprotein Thioredoxin Reductase 1 (TrxR1) (AID 488772;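 note: a drop in NADPH fluorescence below the no-compound background marks a TrxR1 substrate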)). Conditions: purified TrxR1, NADPH consumption substrate assay; series mostly up to 57.1 µM.
Sequence of Thioredoxin reductase 1, cytoplasmic (Rattus norvegicus) (O89049 whole entry, looked up): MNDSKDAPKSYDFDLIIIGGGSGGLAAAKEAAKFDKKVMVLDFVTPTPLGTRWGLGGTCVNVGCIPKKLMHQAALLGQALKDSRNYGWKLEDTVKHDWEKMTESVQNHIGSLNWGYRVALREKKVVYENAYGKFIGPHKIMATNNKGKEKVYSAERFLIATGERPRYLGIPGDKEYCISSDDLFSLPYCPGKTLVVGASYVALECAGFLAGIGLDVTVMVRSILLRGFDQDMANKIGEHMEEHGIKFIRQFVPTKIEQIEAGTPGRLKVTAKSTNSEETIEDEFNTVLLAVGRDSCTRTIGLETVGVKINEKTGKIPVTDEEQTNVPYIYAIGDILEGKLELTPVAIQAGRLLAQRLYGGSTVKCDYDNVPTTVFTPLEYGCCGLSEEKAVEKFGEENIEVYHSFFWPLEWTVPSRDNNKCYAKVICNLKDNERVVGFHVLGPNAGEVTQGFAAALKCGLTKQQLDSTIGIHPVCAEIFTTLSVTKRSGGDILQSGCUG
From the text: The selenoprotein thioredoxin reductase (TrxR; EC 1.8.1.9) is a FAD containing homodimeric pyridine nucleotide-disulfide oxidoreductase with many cellular roles. Together with NADPH and its prime substrate thioredoxin (Trx), the enzyme forms the core of the Trx system. The mammalian Trx system exerts a wide spectrum of functions including redox regulation, antioxidant defense, regulation of transcription factors as well as support of cell growth and replication. Many of these functions involve the reduction of Trx, which may subsequently reduce a number of different substrates including ribonucleotide reductase, peroxiredoxins or NFkB. Mammalian TrxR itself also has a broad substrate specificity, reducing both protein and non-protein substrates, including low molecular weight compounds such as dehydroascorbate, lipoic acid, ubiquinone, and juglone. In addition, several drugs in clinical use for anticancer treatment are indeed known to target TrxR1.
This BioAssay is a validation of an NADPH fluorescence-based, dual-purpose qHTS rTrxR1 assay designed to find potential inhibitors and substrates of rTrxR1. For this particular BioAssay, actives are potential substrates. See related BioAssay for inhibitors data deposition.
Assay protocol: 2 uL of reagents (buffer in column 4 as negative control and 90 nM rTrxR1 in columns 1-3 and 5-48) were dispensed into Greiner black solid-bottom 1,536-well assay plates, followed by 1 uL of NADPH (400 uM final concentration) to each well. The plates were centrifuged at 1000 rpm for 15 seconds and subsequently incubated for 5 min at room temperature (~22 deg C) to allow for rTrxR1 reduction. Compounds (23 nL) were then transferred via Kalypsys pin tool equipped with 1536-pin array (10 nL slotted pins, V&P Scientific, San Diego, CA). In addition, a duplicate 2-fold serial dilution of the control compounds auranofin, a known gold-based TrxR1 inhibitor, and juglone (5-hydroxy-1,4-naphthoquinone), a natural TrxR1 substrate, were pin-transferred to columns 2 and 3, respectively. After incubation for 15 min at room temperature (~22 deg C), 1 uL of selenite (400 uM final concentration) were dispensed to each well. The plate was immediately transferred to a ViewLux high-throughput CCD imager (PerkinElmer), wherein kinetic measurements of NADPH fluorescence (Ex 340 nm, Em 450 nm) were acquired (8 minute kinetic read, see Table 1). Read 1 was utilized to assess the capacity of a compound to serve as an rTrxR1 substrate, i.e. a decrease in NADPH fluorescence compared to the no-compound background is an indication of a substrate behavior for that particular compound. For inhibitory activity of a compound, delta values, computed as the difference in fluorescence intensity between the first and last reads of an 8-minute time kinetic window, were used. All reagents were diluted in an assay buffer consisting of 50 mM Tris-HCl, pH 7.5, 2 mM EDTA, and 0.01% Tween-20.
Throughout the screen, reagent bottle and all liquid lines were made light-tight to minimize reagent degradation. All screening operations were performed on a fully integrated robotic system (Kalypsys, San Diego, CA) containing one RX-130 and two RX-90 anthropomorphic robotic arms (Staubli, Duncan, SC). Library plates were screened starting from the lowest and proceeding to the highest concentration, and a 'double-pinning' step of the highest concentration was required to access higher concentrations of compounds. Vehicle-only plates, with DMSO being pin-transferred to the columns 5-48, were inserted uniformly at the beginning and the end of each library in order to monitor and record any shifts in the background, which can be affected by reagent dispensers or loss in enzyme activity over time. Screening data were corrected, normalized, and concentration-effect relationships were derived by using publicly-available curve fitting algorithms developed in-house (http://ncgc.nih.gov/pub/openhts).

| Compound | outcome |
| --- | --- |
| CC[N+](C)(C)c1cccc(O)c1 | inactive |
| CCCC(C(=O)OCCN(CC)CC)(c1ccccc1)c1ccccc1 | inactive |
| O=c1[nH]c(=O)n([C@H]2C[C@H](O)[C@@H](CO)O2)cc1Br | inactive |
| NC(Cc1ccc(Cl)cc1)C(=O)O (stereo not given) | inactive |
| CSc1ccc(C(=O)c2[nH]c(=O)[nH]c2C)cc1 | inactive |
| CCN(CC)CCOCCOC(=O)C1(c2ccccc2)CCCC1 | inactive |
| NC(N)=NC(=O)Cc1c(Cl)cccc1Cl | inactive |
| Cc1ccc(=O)n(-c2ccccc2)c1 | inactive |
| Cc1nc2ccccn2c(=O)c1CCN1CCC(C(=O)c2ccc(F)cc2)CC1 | inactive |
| NC(=O)N1c2ccccc2C=Cc2ccccc21 | inactive |
| CCCCCN(CCCCC)C(=O)C(CCC(=O)O)NC(=O)c1ccc(Cl)c(Cl)c1 (stereo not given) | inactive |
| O=C(O)CN(CCOCCOCCN(CC(=O)O)CC(=O)O)CC(=O)O | inactive |
| NC(=O)c1cn(Cc2c(F)cccc2F)nn1 | inactive |
| CCc1c(C)[nH]c2c1C(=O)C(CN1CCOCC1)CC2 (stereo not given) | inactive |
| Cc1cc(C)c(/C=C2\C(=O)Nc3ccccc32)[nH]1 | inactive |
| c1ccc2c(c1)CCCC2C1=NCCN1 (stereo not given) | inactive |
| Nc1nc(N)c2nc(-c3ccccc3)c(N)nc2n1 | inactive |
| Cc1nnc(SCC2=C(C(=O)O)N3C(=O)[C@@H](NC(=O)Cn4cnnn4)[C@H]3SC2)s1 | inactive |
| CCCN(CCC)CCc1cccc2c1CC(=O)N2 | inactive |
| COc1cc(Cc2cnc(N)nc2N)cc(OC)c1OC | inactive |

| Compound | outcome |
| --- | --- |
| CCCN(CCC)C(=O)C(CCC(=O)O)NC(=O)c1ccccc1 (stereo not given) | inactive |
| FC(F)(F)c1ccccc1-n1ccnc1 | inactive |
| CCN(CC)CC(=O)Nc1c(C)cccc1C | inactive |
| CCn1nc(C(=O)O)c(=O)c2cc3c(cc21)OCO3 | inactive |
| O=C(O)CN(CCN(CC(=O)O)CC(=O)O)CCN(CC(=O)O)CC(=O)O | inactive |
| CN(C)CC/C=C1\c2ccccc2COc2ccccc21 | inactive |
| COc1cc2c(cc1OC)-c1cc(=Nc3c(C)cc(C)cc3C)n(C)c(=O)n1CC2 | inactive |
| CC(=O)Oc1cc(C(C)C)c(OCCN(C)C)cc1C | inactive |
| CN(C)C(=O)Oc1ccc[n+](C)c1 | inactive |
| CCCNC(C)C(=O)Nc1ccccc1C (stereo not given) | inactive |
| Cc1cccc(C)c1NC(=O)C(C)N (stereo not given) | inactive |
| Nc1ncn([C@@H]2O[C@H](CO)[C@@H](O)[C@H]2O)c(=O)n1 | inactive |
| CNCCC(Oc1ccccc1OC)c1ccccc1 (stereo not given) | inactive |
| CC(C)NCC(O)c1cc(O)cc(O)c1 (stereo not given) | inactive |
| CN(C)CCOC(=O)COc1ccc(Cl)cc1 | inactive |
| C[C@@H](O)[C@H]1C(=O)N2C(C(=O)O)=C(SCCN=CN)C[C@H]12 | inactive |
| CCOC(=O)C1=C(C)NC(C)=C(C(=O)OC)C1c1cccc(Cl)c1Cl (stereo not given) | inactive |
| C(=C\c1ccccc1)/CN1CCN(C(c2ccccc2)c2ccccc2)CC1 | inactive |
| CC(C)COCC(CN(Cc1ccccc1)c1ccccc1)N1CCCC1 (stereo not given) | inactive |
| c1cc(CN2CCCCC2)cc(OCCCNc2nc3ccccc3s2)c1 | inactive |
